# According to PubChem BioAssay (NCATS):
# Results filed as inconclusive are left out. Entries that show only a call come without a potency. Activity calls are given as the source filed them. Calls follow the shape of the dose curve; as a rule, active = well fitted cell-killing curve with a large enough effect; inconclusive = small, poorly fitted or top-dose-only effect; inactive = flat fitted curve, though single readings scatter.
# Test: qHTS assay to identify small molecule inhibitors of chordoma cells - UCH-2 (AID 1259356)
# Conditions: UCH-2 chordoma viability, CellTiter-Glo ATP luminescence, 48 h; series mostly up to 46.1 µM
# Potency is read from the fitted curve at half-maximal effect.
row,Compound,Potency
1,C[S+](CC[C@H](N)C(=O)O)C[C@H]1O[C@@H](n2cnc3c(N)ncnc32)[C@H](O)[C@@H]1O (stereo partly specified),inactive
2,CC[C@H]1OC(=O)[C@H](C)C(=O)[C@H](C)[C@@H](O[C@@H]2O[C@H](C)C[C@H](N(C)C)[C@H]2O)[C@](C)(OC)C[C@@H](C)C(=O)[C@H](C)[C@H]2N(CCCCn3cnc(-c4cccnc4)c3)C(=O)O[C@]12C,inactive
3,COc1cc(/C=C/C(=O)N2CCN(CC(=O)N3CCCC3)CC2)cc(OC)c1OC,inactive
4,O=C(O)COc1ccc(C(=O)c2cccs2)c(Cl)c1Cl,inactive
5,CN1[C@@H]2CC[C@H]1CC(OC(c1ccccc1)c1ccccc1)C2 (stereo partly specified),inactive
6,NC(=O)C(c1ccccc1)(c1ccccc1)[C@@H]1CCN(CCc2ccc3c(c2)CCO3)C1,inactive
7,CC1(C)S[C@@H]2[C@H](NC(=O)[C@H](N)c3ccc(O)cc3)C(=O)N2[C@H]1C(=O)O,inactive
8,O=c1[nH]c2ccccc2n1CCCN1CCN(C(c2ccccc2)c2ccccc2)CC1,inactive
9,CCCCCC[C@@H](O)C/C=C\CCCCCCCC(=O)O,inactive
10,CC1(C)C[C@@H]1C(=O)N/C(=C\CCCCSC[C@H](N)C(=O)O)C(=O)O,inactive
11,CN1[C@@H]2CC[C@H]1CC(OC(=O)C(CO)c1ccccc1)C2 (stereo partly specified),inactive
12,CC1(C)[C@@H](O)CC[C@]2(C)[C@H]3C(=O)C=C4[C@@H]5C[C@@](C)(C(=O)O)CC[C@]5(C)CC[C@@]4(C)[C@]3(C)CC[C@@H]12,inactive
13,CC(C(=O)O)c1ccc2c(c1)[nH]c1ccc(Cl)cc12 (stereo unspecified),inactive
14,C=CCN1C(=O)C(CC(C)C)NC1=S (stereo unspecified),inactive
15,COc1cc(CNC(=O)CCCC/C=C/C(C)C)ccc1O,inactive
16,CC(=O)[C@]1(O)Cc2c(O)c3c(c(O)c2[C@@H](O[C@H]2C[C@H](N)[C@H](O)[C@H](C)O2)C1)C(=O)c1c(O)cccc1C3=O,20.6 µM (active)
